Bioassay records: PubChem, several laboratories
This is a sample that favours compounds with a hit; in the whole collection about 32% have one here.
CYP2C19 act – activators of human cytochrome P450 2C19; P33261; recombinant CYP2C19, luciferin-H EGE luminescence; hits give high values; 0 = fully inhibited enzyme, 1 = untreated enzyme; activation factor at 5 µM; 96,000 tested, under 10 active; AID 1025;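 active means activation factor of at least 2 at 5 µM in the primary screen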;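 further: 0 = wells with 2.5 mM tranylcypromine and 1 = vehicle-only wells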
PostGolgi yeast – growth inhibition of a yeast mutant, post-Golgi transport screen | post-Golgi transport phenotypic cell assay | inhibition, % at 10 µM | 98,000 tested, 0.9% active;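 further: yeast cells grown in 1536-well plates; yeast grown about 18 h at 30C before absorbance read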
PostGolgi ctrl – growth of the yeast control strain, post-Golgi counter-screen; efflux-deficient yeast background strain, growth absorbance A615, 16 h; inhibition, % at 10 µM; 98,000 tested, 5% active; AID 738
CYP2C19 inh – blocks human cytochrome P450 2C19 | P33261 | CYP2C19 Supersomes, luciferin-H EGE luminescence, 30 min | inhibition, % at 5 µM | 96,000 tested, 21% active | AID 778;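 active means CYP2C19 inhibition above a set limit at 5 µM in the primary screen, cut at about 50% in these data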;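 further: plate controls were negative control wells for no effect and 2.5 mM tranylcypromine positive control for full effect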
CYP2C9 activ – activators of human CYP2C9. P11712. recombinant CYP2C9, luciferin-H conversion, luminescence; hits give high values; factor 1 = untreated enzyme, 0 = blocked. activation factor at 5 µM. 96,000 tested, 1.4% active;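 active means activation factor of 2 or more for CYP2C9 at a 5 µM dose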;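 further: 0 = sulfaphenazole-blocked wells and 1 = vehicle-only wells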
Target sequence (P11712 whole entry, looked up): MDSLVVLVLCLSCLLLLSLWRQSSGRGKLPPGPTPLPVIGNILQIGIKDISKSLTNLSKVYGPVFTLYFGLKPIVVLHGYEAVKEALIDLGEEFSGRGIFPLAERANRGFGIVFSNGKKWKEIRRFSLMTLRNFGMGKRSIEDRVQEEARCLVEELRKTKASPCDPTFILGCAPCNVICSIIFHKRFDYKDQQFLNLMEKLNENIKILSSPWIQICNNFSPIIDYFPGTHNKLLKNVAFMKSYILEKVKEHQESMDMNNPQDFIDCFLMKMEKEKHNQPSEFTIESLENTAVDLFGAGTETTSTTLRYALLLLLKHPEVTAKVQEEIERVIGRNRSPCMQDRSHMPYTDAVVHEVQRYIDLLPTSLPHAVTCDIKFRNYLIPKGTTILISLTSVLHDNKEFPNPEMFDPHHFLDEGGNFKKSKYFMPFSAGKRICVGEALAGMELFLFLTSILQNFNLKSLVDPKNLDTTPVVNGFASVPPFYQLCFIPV
CYP2C9 inh – human CYP2C9 inhibition; P11712; CYP2C9 Supersomes, luciferin-H conversion, luminescence; inhibition, % at 5 µM; 96,000 tested, 20% active; AID 777;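 active means blocking of liver enzyme CYP2C9 beyond about 50% at 5 µM, limit read from the data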
An asterisk follows results filed as active; nt = not tested or not shown. Unless noted, no stated cut-off is given here; in the data, active means inhibition above about 30%; inactive means the rest.

SMILES	CYP2C19 act	PostGolgi yeast	PostGolgi ctrl	CYP2C19 inh	CYP2C9 activ	CYP2C9 inh
CCC1(C)Cc2ccccc2-c2nc(NCCO)[nH]c(=O)c21 (configuration not stated)	0.4	-0.6	10.8	55.7*	0.3	69.3*
Cc1ccc(CSc2nnc(-c3ccccn3)n2C)cc1	0.8	3.0	4.0	19.5	0.9	5.3
Cc1cc(C)n(-c2nnc(C)n2/N=C/c2ccco2)n1	1	1.6	-0.1	-1.5	1.1	-12.8
COCCNc1nc(SCC(=O)N2CCN(c3ccccc3OC)CC2)nc2ccccc12	0.7	16.8	-7.3	31.3	0.6	43.3
CCOC(=O)Cn1cc(/C=N/NC(=O)c2ccc(C#N)cc2F)c2ccccc21	0.8	-9.9	17.4	22.4	0.3	74.9*
CCn1c(=O)c2c(O)cc(=O)oc2c2ccccc21	0.9	31.5*	1.8	9.9	1.1	-6.5
CCCOc1ccc2ccccc2c1/C=N/n1c(C)nnc1-n1nc(C)cc1C	0.2	-3.2	23.0	82.6*	0.8	18.0
CCS(=O)(=O)Nc1cc(-c2nc3cccnc3s2)ccc1C	1	2.0	6.2	-0.6	0.8	16.7
COc1cccc(-c2cc(C(F)(F)F)nc(N3CCN(c4ccccc4)CC3)n2)c1	0.9	-1.2	0.6	6.9	0.7	27.8
Clc1ccccc1Nc1ncnc2c1nnn2Cc1ccccc1	0.6	12.8	16.7	37.4	1	2.4
CCNC(=O)COc1cccc2ccccc12	0.5	5.4	8.7	53.9*	1.1	-11.0
CCOc1ccc(OCC)c(-c2c(=O)n(OCc3ccccc3C(=O)OC)c3ccccc3[n+]2[O-])c1	0.6	-15.3	7.0	37.1	0.6	37.9
COc1ccc(N2C(=O)NC3CC2(C)Oc2ccccc23)cc1OC (configuration not stated)	1.1	-3.5	7.9	-9.8	1.2	-18.7
O=C(c1cc2ccccc2oc1=O)N(Cc1ccco1)Cc1cccs1	0.7	-5.4	49.4*	33.3	0.3	66.0*
CCSCCOC(=O)C1=C(C)NC(=O)NC1c1cccc(OC)c1OC (configuration not stated)	0.2	-7.1	-10.7	79.9*	0.7	27.2
CCNC(=O)NC(=O)C(C)Sc1nc2cc(C(=O)OC)ccc2c(=O)n1-c1ccccc1 (configuration not stated)	0.9	7.7	8.9	9.0	0.6	43.8
CCOC(=O)c1ccc2nc(C(F)(F)F)[nH]c(=O)c2c1	1.1	-0.7	6.8	-10.2	0.4	60.1*
O=C(CCN1C(=O)COc2ccccc21)NCCN1CCc2ccccc2C1	1.1	-10.9	16.8	-5.6	1	-3.3
CCCCOc1ccccc1C1NC(=O)NC(C)=C1C(=O)OCc1ccco1 (configuration not stated)	0.4	-1.9	3.7	60.9*	0.3	72.6*
O=C(Nc1cc(Cl)cc(Cl)c1)C(NCCO)c1ccccc1 (configuration not stated)	0.7	6.7	1.0	31.2	0.8	21.5
COc1cc(NC(=O)Cc2ccccc2OC)cc(OC)c1	0.5	-3.2	-5.0	50.9*	0.7	29.6
Cc1cc(C)n(-c2nc3c(c(=O)[nH]c(=O)n3C)n2Cc2ccccc2)n1	1.1	-3.8	11.7	-7.0	1.1	-8.7
O=C1C(Cl)=C(NCCCN2CCOCC2)C(=O)N1CCc1ccccc1	0.7	8.7	3.5	34.3	0.2	77.7*
N#Cc1ccc(CSc2nnc(-c3cccc(S(=O)(=O)N4CCCCC4)c3)o2)cc1	0.8	-9.8	20.2	20.1	0.8	19.1
CCOc1ccc(NC(=O)CSc2nc(C)c3c(c2C#N)CCCC3)cc1	1	-8.1	1.8	4.2	1.1	-8.3
SMILES	CYP2C19 act	PostGolgi yeast	PostGolgi ctrl	CYP2C19 inh	CYP2C9 activ	CYP2C9 inh
O=C(CN1CC(c2ccccc2)CC1=O)OCc1ccccc1F (configuration not stated)	0.1	-1.4	2.7	88.3*	0.4	55.9*
O=C(OC(C(=O)NC1CCCC1)c1ccncc1)C1=Cc2ccccc2OC1 (configuration not stated)	0.1	-4.2	6.6	89.1*	0.3	73.5*
CC(=O)c1n[nH]nc1NC(=O)c1ccccc1	1	-3.2	9.6	4.8	1	2.7
COCCOC(=O)C1=C(C)N(Cc2ccccc2)C(=O)NC1c1cccc(OC)c1OC (configuration not stated)	0	3.9	9.9	99.3*	0.1	90.4*
CCOCCCN(C(=O)Cn1nnc2ccccc21)C(C(=O)NCc1ccco1)c1ccncc1 (configuration not stated)	0.9	24.4	3.3	10.9	0.9	13.8
CCOC(=O)c1c(C)oc2c1c1c(c3ccccc32)OCN(Cc2cccnc2)C1	0.5	9.0	35.2*	46.1	0.5	53.5*
O=C(O)CCc1ccc(-c2cccs2)n1-c1ccc(C(=O)O)cc1	1.1	0.0	-1.9	-11.5	2*	-103.3
O=C(Cn1cnc2ccccc2c1=O)c1cccs1	0.8	2.3	8.2	23.9	0.6	42.9
CCn1c(C)[n+](CCOCC[n+]2c(C)n(CC)c3cc(Cl)c(Cl)cc32)c2cc(Cl)c(Cl)cc21	1.1	0.8	3.9	-11.7	1.1	-7.9
Cc1ccc2cccc(OCC(=O)NCc3ccco3)c2n1	0.5	-5.9	1.2	48.1	1.2	-22.1
O=S(=O)(c1ccc(Oc2ccccc2)cc1)N1CCOCC1	0.6	-3.2	8.8	42.4	0.4	56.8*
COCCNC(=O)c1noc2c1CCc1cc(OC)ccc1-2	0.8	9.3	28.4	20.2	0.4	59.1*
O=C(Cc1ccc(Cl)cc1)Nc1ccccc1N1CCOCC1	0.2	10.6	6.1	84.1*	0.6	40.9
O=C(CN1CCOCC1)Nc1ccc(Oc2ccccc2)cc1	0.8	1.6	7.5	20.7	0.9	13.3
CCOC(=O)N1CCN(S(=O)(=O)c2ccc3c(c2)CCN3C(=O)CC)CC1	0.8	-9.0	-5.0	20.5	0.7	26.7
Cc1cc(C)c(NN=c2c(=O)c3ccccc3c2=O)c(C)c1	1	-1.7	1.7	4.0	0.8	17.7
O=C(NCCCN1CCOCC1)C(Sc1ccccc1)c1ccccc1 (configuration not stated)	0.7	24.0	-1.9	34.4	1.1	-8.9
CCCn1cc(C(CC(=O)O)C(=O)O)c2ccccc21 (configuration not stated)	1.2	0.2	-0.7	-15.7	1.2	-22.9
COc1ccc(C(=O)N/C(=C\c2cccc3ccccc23)C(=O)NCCc2c[nH]c3ccccc23)cc1OC	0.5	-5.5	-2.6	50.2*	0.3	65.1*
CCOc1ccccc1-c1nc(C(N)=O)c2[nH]c(=O)n(-c3cccc(C)c3)c2n1	0.5	23.4	16.7	47.8	0.4	63.7*
O=C(c1ccccc1)N1CCN(S(=O)(=O)N2CCCCC2)CC1	0.1	-6.3	44.1*	86.9*	0.5	48.7
COc1ccc(CCN2C(=O)CC(NCc3ccc4c(c3)OCO4)C2=O)cc1OC (configuration not stated)	0.7	-1.3	6.7	32.6	0.8	19.8
COc1cc(CC(=O)NCCc2ccc(OCc3ccccc3)cc2)c([N+](=O)[O-])cc1OC	0.4	-2.4	0.8	61.0*	0.5	48.8
CCN(CC)C(=O)C1CCN(S(=O)(=O)c2ccc3oc4ccccc4c3c2)CC1	0.8	-3.3	9.7	16.7	1.8	-75.0
CCOC(=O)C(Cc1cc(C(C)=O)ccc1OC(C)C)C(=O)OCC	0.4	1.8	0.1	60.4*	0.4	61.2*
